Compound activity deposited in PubChem BioAssay by National Center for Advancing Translational Sciences (NCATS).
Abeta yeast res = restores growth of yeast expressing A-beta42 peptide; yeast expressing A-beta42, growth rescue, OD600, 48 h; response scale: 0% DMSO, 100% iron-clioquinol control; Potency, µM (doses to about 46.1 µM), usual class: activators; 410,000 tested, 0.063% active; note: nearly all actives have a fitted effect of over 55% in size
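Growth rescue measured by 600 nm absorbance after 48 h yeast culture at 30 C with compound. Values normalized between DMSO and an equimolar ferric chloride plus clioquinol control.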
TDP43 rescue = inhibitors of TDP-43 toxicity in yeast; TDP-43 expressing yeast growth rescue, BacTiter-Glo, 24 h; Potency, µM (doses to about 46.1 µM), for inactives: at the top dose growth rescue (activation), most hits filed as activators; 410,000 tested, 1.8% active; AID 652104; note: % of control where 0% means no effect; nearly all actives have a fitted effect of over 50% in size
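Galactose-induced TDP-43 yeast, OD600=0.02, compound pinned; 24 hr, 30 deg C; BacTiter-Glo luminescence for growth. Inhibitors of TDP-43 toxicity read as activators.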
FUS yeast rescue = suppressors of FUS proteinopathy in yeast; S. cerevisiae FUS-expressing, growth rescue, OD600, 24 h; Potency, µM (highest dose often 76.6 µM), actives largely listed as activators; 390,000 tested, 0.24% active; AID 1347120;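 note: plate controls were DMSO vehicle for no effect and reference control for full effect; nearly all actives have a fitted effect of over 55% in size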
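Galactose (2%) drives FUS expression in yeast precultured in raffinose; seeding density OD 0.005. Test compounds incubated 24hr at 30C and 99% humidity before absorbance at 600 nm was measured.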
uPA surface inh = blocks generation of uPA at the cell surface; cell surface uPA generation assay, qHTS; AID 540303; 330,000 tested, 0.31% active; Potency, µM (doses to about 38.3 µM), for the others: at the top dose activity change, negative = inhibition, hits mostly inhibitors; active = well fitted inhibition curve with a large enough effect; inconclusive = small, poorly fitted or top-dose-only effect; inactive = no such curve, though single readings can be large or run the other way; tested in mouse RAW 264.7 cells; note: % is set by controls: 0 for no effect and ±100 for the full control effect; nearly all actives have a fitted effect of over 55% in size
BCR signal inh = blocks chronic active B-cell receptor signaling; ABC-DLBCL IkBa-CBG/CBR reporter, luminescence ratio, 4 h; Potency, µM (top dose mostly 46.1 µM), for inactives: at the top dose activity change, negative = inhibition, hits mostly inhibitors; 340,000 tested, 0.05% active; AID 493014; active = well fitted inhibition curve with a large enough effect in the signal ratio, with a control signal flat, not every such curve was filed as active; inconclusive = small, poorly fitted or top-dose-only effect, or effect the other way, or a change in a side signal; the % refers to the signal ratio;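 note: plate controls were basal doxycycline-induced cells for no effect and cells given 10 µM MG132 for full effect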
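Compounds up to 46 uM were incubated four hours with TMD8 cells whose green CBG68 luciferase is fused to IkappaBalpha; red CBR luminescence normalised the signal, and concentration-effect curves were fitted to fusion, red and ratio data.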
aSyn yeast inh = alpha-synuclein toxicity inhibition in yeast; 370,000 tested, 0.14% active; Yeast expressing alpha-synuclein, growth rescue, BacTiter-Glo, 24 h; Potency, µM (doses to about 46.1 µM), for the others: at the top dose growth rescue (activation), hits mostly activators; note: % of control where 0% means no effect; nearly all actives have a fitted effect of over 65% in size
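Rescue of yeast growth: cells expressing toxic alpha-synuclein, induced in galactose at OD600 0.02, incubated with compound 24 h at 30 C. ATP luminescence quantified growth; inhibitors of toxicity appear as activators.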
* marks the source's active call; other numbers are inactive results; i = inactive; ? = inconclusive; . = not tested or not shown; ! = a repeat was not active; [ ] = dose if it differs, or a comment. A selection: hits, their analogues and other compounds. The true share with any hit is near 2.3%. Unless noted, calls come from the whole dose curve; as a rule, active = well fitted curve in the direction sought with a large enough effect; inconclusive = small, poorly fitted or top-dose-only effect, or another doubt; inactive = no such curve, though single readings can be large; an effect the other way counts as inactive or inconclusive. Potency is the fitted concentration of half-maximal effect.

SMILES	Abeta yeast res	TDP43 rescue	FUS yeast rescue	uPA surface inh	BCR signal inh	aSyn yeast inh
O=C(O)c1ccc(NC(=O)c2cccc(S(=O)(=O)Nc3ccc(C(=O)O)cc3)c2)cc1	i	20.6%	i	-8.3%	0.0%	2.2%
CC1CCC/C(=C\Nc2ccc3c(c2)OCO3)C1=O (stereo unspecified)	i	-10.0%	15.8µM*	-2.2%	-0.5%	-3.8%
CSc1nn(Cc2cccc(Cl)c2)c(N(C(C)=O)C(C)=O)c1S(=O)(=O)c1ccccc1	i	11.2µM*	i	.	.	.
O=C(Oc1ccc2ccc(O)cc2c1)c1ccccc1Cl	i	14.1µM*	i	-2.6%	-5.4%	-11.6%
COCCN(Cc1cc2cc(C)cc(C)c2nc1Cl)C(=O)Nc1ccccc1	i	-6.1%	i	?	16.4µM*	-7.0%
CCOC(=O)c1c(NC(=S)Nc2ccc(Cl)cc2)sc(C)c1C	i	17.2%	.	3.5%	6.1%	-8.8%
Cc1ccc2cc(CN(Cc3ccco3)C(=S)NCC3CCCO3)c(=O)[nH]c2c1 (stereo unspecified)	i	-18.5%	i	-0.6%	-10.6%	-4.0%
COc1ccc(C)cc1NC(=O)CNc1ccc(C(C)=O)cc1	i	26.8%	i	6.4%	-7.1%	-0.8%
N=C1SCC(=O)N1c1ncc(Cc2cccc(Cl)c2)s1	i	8.91µM*	i	5.6%	?	22.0%
Cc1ccccc1C(=O)NCCc1csc(-c2ccc(C(F)(F)F)cc2)n1	i	21.6%	i	.	.	.
COc1nnc(-c2ccc(N3CCCCC3)c(NC(C)=O)c2)c2ccccc12	i	22.4µM*	i	10.2%	?	6.0%
COc1cc(C(O)c2nc(/C=C/c3ccccc3)cs2)ccc1F (stereo unspecified)	i	22.4µM*	i	.	.	3.8%
COc1ccc(/C=N/NC(=O)c2cccnc2)cc1CSc1nc2ccccc2s1	i	12.6µM*	.	-10.4%	?	0.0%
O=C1OC(c2cccc3c(F)cccc23)c2ccccc21 (stereo unspecified)	i	20µM*	i	.	.	7.7%
O=C(Nc1cccc2ccccc12)N1N=CCC1c1ccccc1 (stereo unspecified)	i	-37.5%	i	-1.7%	-0.7%	19.4%
COCCn1cnc2c1c(=O)n(CC(=O)Nc1cc(C)on1)c(=O)n2Cc1ccccc1	i	9.7%	i	-5.3%	-0.3%	3.8%
CC1(C(=O)Nc2cccc3cccnc23)CCN1C(=O)Cc1ccc(Cl)cc1Cl (stereo unspecified)	i	20µM*	i	.	.	-2.8%
COc1cc(OC)c2c(-c3cccc(-c4ccc(NC(C)=O)cc4)c3)cc(=O)oc2c1	i	21.1%	?	?	?	5.5%
NNC(=O)C1CC1(c1ccccc1)c1ccccc1 (stereo unspecified)	i	4.6%	i	8.6%	?	-1.2%
CC1CCN(c2nc(/C=C/c3ccccc3)nc3ccccc23)CC1	i	?	i	-10.2%	?	-15.7%
CN1CCN(C2CC(=O)N(c3ccc4c(c3)OCCO4)C2=O)CC1 (stereo unspecified)	i	5.6%	i	0.6%	?	14.9%
COC(=O)c1cc(=O)n(-c2ccccc2)c(=Nc2ccccc2)s1	i	13.1%	i	4.47µM*	?	?
COc1ccccc1/C=C1/C(=O)N(c2ccc([N+](=O)[O-])cc2)N=C1C	i	-23.9%	i	6.6%	4.1%	-1.3%
CCNc1nc(NC(C)C)nc(SCCOc2ccc(C)cc2)n1	i	12.6µM*	i	-12.7%	14.4%	-11.8%
CC1(C)Cc2c(c(N3CCOCC3)nc3snc(N)c23)CO1	i	-3.2%	i	-12.2%	-2.8%	2.4%
SMILES	Abeta yeast res	TDP43 rescue	FUS yeast rescue	uPA surface inh	BCR signal inh	aSyn yeast inh
Cc1nc2ccc(NS(=O)(=O)c3ccc(C)c(C)c3)cc2s1	i	27.1%	i	-1.5%	13.1%	18.7%
CCc1nn(CCCC(=O)NCc2ccc(OC(C)C)cc2)c(=O)c2cc3occc3n12	i	7.0%	31.6µM*!	-12.4%	?	-3.4%
Cc1ccc(-n2ncc3c(NC4CCCCCC4)ncnc32)cc1Cl	i	?	i	.	2.7%	.
Cc1ccc(C(C)C)c(OCC(=O)Nn2c(=O)[nH]c3ccccc3c2=O)c1	i	0.0%	.	9.3%	-7.6%	15.0%
CSc1ccccc1NC(=O)C1CC(c2ccccc2O)=NO1 (stereo unspecified)	i	-1.9%	i	-0.5%	?	0.3%
CC(C)(C)NC(=O)NC(=O)COC(=O)c1nc(-c2ccccc2)n(-c2cccc(C(F)(F)F)c2)n1	i	?	?	9.2%	?	16.2%
Cc1cc(-c2ccc(C)c(S(=O)(=O)N(Cc3cccs3)C(C)C)c2)on1	i	5.2%	i	.	.	.
O=C1c2[nH]nc(-c3ccccc3O)c2C(c2ccc(F)cc2)N1Cc1ccco1 (stereo unspecified)	i	26.6%	44.7µM*	.	15.9%	5.5%
NC(=O)c1cn(-c2ccccc2)nc1-c1cccnc1	i	12.6µM*	i	-1.2%	5.3%	0.2%
N#Cc1cn(-c2ccccc2)nc1-c1ccco1	i	8.91µM*	i	-4.3%	4.9%	.
Cc1ccccc1NC(=S)NCC(c1cccnc1)N1CCOCC1 (stereo unspecified)	i	4.9%	i	-0.1%	0.7%	0.5%
O=C(Cn1ncc(Cl)c(Cl)c1=O)N1CCOCC1	i	-10.3%	i	-19.1%	?	0.3%
COc1cc2c(C(=O)N3CCN(c4ccc(C)cc4)C(C)C3)cn(CC(C)C)c(=O)c2cc1OC (stereo unspecified)	i	35.5µM*	?	.	.	.
COc1ccc([C@@H]2[C@H]3C(=O)N(c4cccc(C(F)(F)F)c4)C(=O)[C@H]3ON2C)cc1	i	22.5%	.	0.2%	7.8%	11.8%
Brc1ccc(-c2csc(-c3ccncc3)n2)cc1	i	11.2µM*	.	-2.9%	?	0.6%
O=C(COc1ncnc2ccccc12)Nc1cc(S(=O)(=O)N2CCOCC2)ccc1Cl	i	-28.0%	i	3.2%	2.6%	0.1%
CCCCCCCCCS(=O)(=O)N/N=C/c1cccc([N+](=O)[O-])c1	i	-4.6%	i	.	?	14.0%
COc1ccc(C2=CC(=O)C[C@H](c3ccc(Cl)cc3)C2)cn1	i	17.8µM*	i	5.6%	2.8%	5.1%
Cc1cccc(-n2ncc3c(NC(C)C)ncnc32)c1	i	11.2µM*	i	?	?	-17.7%
CCc1c(C2(O)CCCCC2)[nH]c2cc(C(F)(F)F)ccc12	i	?	i	12.5%	24.5%	-82.6%
O=c1c(Cl)c(Cl)cnn1Cc1ccccc1Cl	i	35.5µM*	.	-9.5%	?	4.5%
CC(=O)N1c2ccc(S(=O)(=O)N(C)CC(=O)NCc3ccccc3)cc2CC1C (stereo unspecified)	i	-7.9%	i	3.9%	-5.8%	-4.6%
